Each sequence was assayed on RARa:RXR (NR concentration 270 nM, RXRa partner concentration 90 nM) (assay: PBM binding z-score (relative to random genomic background probes); higher = stronger binding; sequences stand for … in GC…GCGATTGACAGCGTAGAATGAAGG).
In short: (§1)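 On custom Agilent 4×180K arrays, double-stranded probes with 34-nt variable regions carried direct-repeat seeds, single-nucleotide variants, half-site ablations or random human genomic background. Ligand-free nuclear receptor dimers were applied for 1 h, and binding was read with antibodies against each partner (one per run). Binding z-scores come from regression-normalized fluorescence, with the random background probes as reference.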
TCTTGTAGATCAAACAGGTTAAGAAAGCCTGAGT showed a PBM binding z-score of 0.849. GCTAGTTGGTCAGTATAAGGTCACACACCGGTCG was tested, and the PBM binding z-score was 4.86. ATCTCTAGGTAACAAGTTCAGAGAAAGAGAGGAC showed a PBM binding z-score of 1.1. Sequence TCTATTAGTTGTAGGGCAACCGACGAGTCCGTTT has a PBM binding z-score of 0.212. With AGAATGAAGTTATACGTAGATCAGGGAAGAAAGT the PBM binding z-score was -0.215. For TAGCCTAGGTCATTAGGCCAGTATAGTACGCATC, the PBM binding z-score was 1.79. For CCTTACGGGTCTCGAGGTTATAGCACGACGAGCG, the PBM binding z-score was 0.806. ATACCAAGGTGATCGTAAGGTCGTTGATACTAAC was tested, and the PBM binding z-score was 2.19. TTACCAAGGTGCAAGGTCGTTGATGCACGCCTTG showed a PBM binding z-score of 1.13. With TCTTATAGGTAAACAGGTGAAAGTCCGTAAGTTA the PBM binding z-score was 0.981. ATACCAAGGTGATCGTGAGGTCCTTGATACTAAC showed a PBM binding z-score of 0.662. TCATATAGGTAAAGGTGATAGTCGAACGATATGA was tested, and the PBM binding z-score was 0.569. AGACAAAGTTCACTAGGTAACGTAAGATTCAGCT gave a PBM binding z-score of 2.91. GATGCTAGGTCAGGTTGGTCAGCTAACGGGTACG was tested, and the PBM binding z-score was 0.755. CCTTACTGGTCACGAGGTTATAGCACGACGAGCG gave a PBM binding z-score of 2.19. TCTTGTAGATCAGCAAGTTAAGAAAGCTGGCCAA showed a PBM binding z-score of -0.2. In the case of TCATATAGGGAAATGCTAGGTGAAAGTCCGATCT, the PBM binding z-score is reported as 0.746. For GCAAATAGGTAATACAAGGTGAAAGTCCGATTGT, the PBM binding z-score was 1.44. GCTTACGGGTCAACGGTTATAGCATGAATAGAAT was tested, and the PBM binding z-score was 4.02. With GCGACTGGGGCATCAGCAGATTACCATAACTTAA the PBM binding z-score was -0.267. With GCGACTGCGGCAAAGCAGGTTACCATAAGGTTGG the PBM binding z-score was 0.143. In the case of GCGACTGGGGCATTAGCAGGTTACCATAACTTAA, the PBM binding z-score is reported as 0.182. Work on ATCGCTAGGTAAAGATAGTTCAGTGAATGCAAAT yielded a PBM binding z-score of 0.173. TAGCCTAGGTCAGATCGGGCCAATATACGCTATA gave a PBM binding z-score of 1.9. Sequence CCTACCGGGCCACGAAAGGTCATTGATTCAGTGA has a PBM binding z-score of 5.36. For CCTTACGGGTCACTGACAGGTTATAGAATTTGGA, the PBM binding z-score was 4.32. With CCTTACGGGTCACTGACAGATTATAGCATTTGGA the PBM binding z-score was 4.3. In the case of TCCCGGAGGACACGAAAGGTCAGAGCTCGACATC, the PBM binding z-score is reported as 4.24. Sequence TCTCAGAGGACACGAAAGGTCAGAGCTCGACATC has a PBM binding z-score of 4.62. In the case of CGTCCGAGGTCAGCAGGTCAGTGAAAGCGACGTG, the PBM binding z-score is reported as 5.55. With AGAATGAGGATATTAAGATCAGGGAATTGCGGTC the PBM binding z-score was -0.171. CCTAGCAGCCCAGGGTCACTCAAGCATTTCGCTT gave a PBM binding z-score of 3.27. With GCTGCTAGGTCAACTGTTGGTCAGCTAAAGCTCG the PBM binding z-score was 2.9. In the case of ACTGGCAGGCCAAGGGTCACTCAAGATTAGTCCG, the PBM binding z-score is reported as 3.8. Work on CCTCGGAGGACAGAAGGTCGGAGCTGTCCGCTTT yielded a PBM binding z-score of -0.413. TAGCCTAGGTCAGGCGGGCCAGTATAGTGTCGGC gave a PBM binding z-score of 0.923. AGAATGAGGTTAAGCTCAGGGAAACAGAATACAT gave a PBM binding z-score of 2.17. CTTCAAAGTTCAACTAAGGTAACGTAAAGCACGC was tested, and the PBM binding z-score was 4.32. Work on TTACCAAGGTGAAGGTCTTTGATCCCTCTGTAGA yielded a PBM binding z-score of 0.847. ATCTCTAGGTAAATTTCAGTGAAAGATCGATAGA gave a PBM binding z-score of 0.745.

The sequences below were run on RARa homodimer (NR concentration 270 nM) in the same assay as above.
In short: as §1
In the case of TCTTGTAGATCAAACAGGTTAAGAAAGCCTGAGT, the PBM binding z-score is reported as 0.0835. With GCTAGTTGGTCAGTATAAGGTCACACACCGGTCG the PBM binding z-score was 2.27. Sequence ATCTCTAGGTAACAAGTTCAGAGAAAGAGAGGAC has a PBM binding z-score of 1.3. Work on TCTATTAGTTGTAGGGCAACCGACGAGTCCGTTT yielded a PBM binding z-score of 0.401. In the case of AGAATGAAGTTATACGTAGATCAGGGAAGAAAGT, the PBM binding z-score is reported as 0.239. With TAGCCTAGGTCATTAGGCCAGTATAGTACGCATC the PBM binding z-score was 0.0486. Sequence CCTTACGGGTCTCGAGGTTATAGCACGACGAGCG has a PBM binding z-score of -0.452. For ATACCAAGGTGATCGTAAGGTCGTTGATACTAAC, the PBM binding z-score was 0.841. Work on TTACCAAGGTGCAAGGTCGTTGATGCACGCCTTG yielded a PBM binding z-score of -0.653. TCTTATAGGTAAACAGGTGAAAGTCCGTAAGTTA was tested, and the PBM binding z-score was 0.803. ATACCAAGGTGATCGTGAGGTCCTTGATACTAAC showed a PBM binding z-score of 0.0164. In the case of TCATATAGGTAAAGGTGATAGTCGAACGATATGA, the PBM binding z-score is reported as 0.68. For AGACAAAGTTCACTAGGTAACGTAAGATTCAGCT, the PBM binding z-score was 0.576. For GATGCTAGGTCAGGTTGGTCAGCTAACGGGTACG, the PBM binding z-score was -0.108. Sequence CCTTACTGGTCACGAGGTTATAGCACGACGAGCG has a PBM binding z-score of 1.15. With TCTTGTAGATCAGCAAGTTAAGAAAGCTGGCCAA the PBM binding z-score was -0.451. Work on TCATATAGGGAAATGCTAGGTGAAAGTCCGATCT yielded a PBM binding z-score of 0.849. With GCAAATAGGTAATACAAGGTGAAAGTCCGATTGT the PBM binding z-score was 0.308. In the case of GCTTACGGGTCAACGGTTATAGCATGAATAGAAT, the PBM binding z-score is reported as 0.362. For GCGACTGGGGCATCAGCAGATTACCATAACTTAA, the PBM binding z-score was 0.336. Work on GCGACTGCGGCAAAGCAGGTTACCATAAGGTTGG yielded a PBM binding z-score of -1.11. In the case of GCGACTGGGGCATTAGCAGGTTACCATAACTTAA, the PBM binding z-score is reported as -0.164. For ATCGCTAGGTAAAGATAGTTCAGTGAATGCAAAT, the PBM binding z-score was 0.336. For TAGCCTAGGTCAGATCGGGCCAATATACGCTATA, the PBM binding z-score was -0.0136. In the case of CCTACCGGGCCACGAAAGGTCATTGATTCAGTGA, the PBM binding z-score is reported as 0.144. Work on CCTTACGGGTCACTGACAGGTTATAGAATTTGGA yielded a PBM binding z-score of 1.29. For CCTTACGGGTCACTGACAGATTATAGCATTTGGA, the PBM binding z-score was 1.11. Work on TCCCGGAGGACACGAAAGGTCAGAGCTCGACATC yielded a PBM binding z-score of 1.11. Sequence TCTCAGAGGACACGAAAGGTCAGAGCTCGACATC has a PBM binding z-score of 1.56. Work on CGTCCGAGGTCAGCAGGTCAGTGAAAGCGACGTG yielded a PBM binding z-score of 1.59. With AGAATGAGGATATTAAGATCAGGGAATTGCGGTC the PBM binding z-score was 0.578. With CCTAGCAGCCCAGGGTCACTCAAGCATTTCGCTT the PBM binding z-score was 0.00809. With GCTGCTAGGTCAACTGTTGGTCAGCTAAAGCTCG the PBM binding z-score was -0.53. Work on ACTGGCAGGCCAAGGGTCACTCAAGATTAGTCCG yielded a PBM binding z-score of -0.0207. CCTCGGAGGACAGAAGGTCGGAGCTGTCCGCTTT showed a PBM binding z-score of -0.449. In the case of TAGCCTAGGTCAGGCGGGCCAGTATAGTGTCGGC, the PBM binding z-score is reported as -0.619. In the case of AGAATGAGGTTAAGCTCAGGGAAACAGAATACAT, the PBM binding z-score is reported as -0.438. CTTCAAAGTTCAACTAAGGTAACGTAAAGCACGC gave a PBM binding z-score of 2.15. Sequence TTACCAAGGTGAAGGTCTTTGATCCCTCTGTAGA has a PBM binding z-score of -0.184. Sequence ATCTCTAGGTAAATTTCAGTGAAAGATCGATAGA has a PBM binding z-score of 1.29.

— the supplement of paper PMC6555819
